Experimental data: PubChem BioAssay (Tox21)
Calls of active or inactive are those of the source. Where a call stands in place of a potency, no number is given. Calls follow the shape of the full dose curve.

assay: G protein-coupled receptor (GPCR) small molecule agonists, calcium flux assay: HEK293 wild type cell line counter screen (AID 1920065); settings: HEK293 WT calcium flux, fluorescence, agonist mode; series mostly up to 57.6 µM
From the text: U.S. Tox21 Program National Center for Advancing Translational Sciences [NCATS] Division of Preclinical Innovation [DPI] U.S. Environmental Protection Agency [EPA] National Institutes of Environmental Health Sciences [NIEHS] National Toxicology Program [NTP] U.S. Food and Drug Administration [FDA] Assay overview: The increased intracellular calcium release that occurred upon G protein-coupled receptor (GPCR) activation led to the frequent use of calcium flux assays to detect GPCR activation. For the purpose of studying and screening compounds that may activate GPCR, receptor-overexpressing models were typically generated using Hek293 wild-type (WT) cells. In order to eliminate the compounds that may have induced calcium release for non-specific activation, a counter-assay utilizing calcium flux on Hek293 WT cells was performed. The data were formulated in order to serve as a control for any calcium flux detection utilizing Hek293 cells with either GPCR overexpression or gene modification. The procurement of Hek293 WT cells from ATCC. Fluorescence intensity can be utilized to determine the activation of the compound in a calcium flux assay. As a counter control, this cell line was utilized to screen the Tox21 10K compound library.
Assay Protocol Summary: Hek293 cells were dispensed at 1500cells/4uL/well in 1536-well black wall/clear bottom plates using a multidrop dispenser. After the assay plates were incubated at a 37 C/5% CO2 incubator for 18 hours, 4 uL of Calcium Dye Solution was added to each well. The plates were incubated at 37 C for 1 hour. For agonist mode, 23 nL of compounds dissolved in DMSO, positive control (ATP) or DMSO only was transferred to the assay plate by a pin tool station. The fluorescence intensity in the plates was measured using FDSS 7000EX kinetic plate reader with a filter set of Ex/Em=480/540 for 3 min at 1 sec intervals. Each test compound was measured at 15 concentrations and in triplicates.
Potency is read from the fitted curve at half-maximal effect.

Q: For CCCCCCCCCOC(=O)CCCCC(=O)OCCCCCCC, which Potency is on record?
A: inactive

Q: With CCCC(=O)OC[C@@H](OC(=O)CCC)[C@@H](OC(=O)CCC)[C@H](Cn1c2nc(=O)[nH]c(=O)c-2nc2cc(C)c(C)cc21)OC(=O)CCC as the molecule, how does the Potency read?
A: 15.1 µM (active)

Q: Which Potency does the source give for C=CC[N+]1([C@H]2C[C@H]3[C@@H]4CC[C@H]5C[C@H](OC(C)=O)[C@@H](N6CCCCC6)C[C@]5(C)[C@H]4CC[C@]3(C)[C@H]2OC(=O)CC)CCCCC1 here?
A: inactive

Q: Which Potency does the source give for NCCCN(CCO)CCO here?
A: inactive

Q: With CC(=O)O[C@@]12CO[C@@H]1C[C@H](O)[C@@]1(C)C(=O)[C@H](O)C3=C(C)[C@@H](OC(=O)[C@H](O)[C@@H](NC(=O)OC(C)(C)C)c4ccccc4)C[C@@](O)([C@@H](OC(=O)c4ccccc4)[C@H]21)C3(C)C as the molecule, how does the Potency read?
A: inactive

Q: With Nc1c(Cl)cc(Cl)cc1[N+](=O)[O-] as the molecule, how does the Potency read?
A: inactive

Q: With OCCN1CCN(CCCN2c3ccccc3Sc3ccc(C(F)(F)F)cc32)CC1 as the molecule, how does the Potency read?
A: inactive

Q: For c1ccc(OCc2ccc(CCCN3CCOCC3)cc2)cc1, which Potency is on record?
A: inactive

Q: With NC(N)=NCCC[C@H](N)C(=O)O as the molecule, how does the activation read?
A: 2.23% [at 5.23 µM] (inactive)

Q: Which activation does the source give for C=CCCCCCCCCCCCCCC here?
A: 0.0173% [at 11.8 µM] (inactive)

Q: Which Potency does the source give for OCCCS here?
A: inactive

Q: For CCCC1C(CC)=CC(CC)=CN1c1ccccc1 (stereo not given), which Potency is on record?
A: inactive

Q: For O=C(O)c1cc(C(=O)O)cc(C(=O)O)c1, which Potency is on record?
A: inactive

Q: With CCN(CC)c1ccc2c(-c3ccccc3C(=O)O)c3ccc(=[N+](CC)CC)cc-3oc2c1 as the molecule, how does the Potency read?
A: 34.7 µM (active)

Q: For C[C@H](CCC(=O)O)[C@H]1CC[C@H]2[C@@H]3CC[C@@H]4C[C@H](O)CC[C@]4(C)[C@H]3C[C@H](O)[C@]12C, which Potency is on record?
A: inactive

Q: For O=Cc1ccc(Cl)c([N+](=O)[O-])c1, which Potency is on record?
A: inactive

Q: Which Potency does the source give for CC(O)C1CCCCC1 (stereo not given) here?
A: inactive

Q: Which Potency does the source give for CNCCCC1c2ccccc2C=Cc2ccccc21 here?
A: inactive

Q: Which Potency does the source give for O=C1NC2CCCCN2C12CCN(CCCN1c3ccccc3CCc3ccc(Cl)cc31)CC2 (stereo not given) here?
A: inactive

Q: For CC(C)=CC=O, which Potency is on record?
A: inactive

Q: With C[C@H]1O[C@@H](O[C@H]2CC[C@@]3(C)[C@H](CC[C@@H]4[C@@H]3C[C@@H](O)[C@]3(C)[C@@H](C5=CC(=O)OC5)CC[C@]43O)C2)C[C@H](O)[C@@H]1O[C@H]1C[C@H](O)[C@H](O[C@H]2C[C@H](O)[C@H](O[C@@H]3O[C@H](CO)[C@@H](O)[C@H](O)[C@H]3O)[C@@H](C)O2)[C@@H](C)O1 as the molecule, how does the Potency read?
A: inactive

Q: For CC(=O)CC(=O)c1ccccc1, which Potency is on record?
A: inactive

Q: Which Potency does the source give for OC(CCN1CCCCC1)(c1ccccc1)C1CCCCC1 (stereo not given) here?
A: inactive

Q: For COc1ccc(N=Nc2cc(C)c(N=Nc3ccc(S(=O)(=O)O)cc3)cc2OC)cc1, which Potency is on record?
A: inactive

Q: For C=CCOC(=O)COCCC(C)C, which Potency is on record?
A: inactive

Q: Which Potency does the source give for CN1C[C@H]2c3ccccc3Oc3ccc(Cl)cc3[C@@H]2C1 here?
A: inactive

Q: For CCN(CC)CCNc1ccc(CO)c2sc3ccccc3c(=O)c12, which Potency is on record?
A: inactive

Q: Which Potency does the source give for Fc1ccc(C(c2ccc(F)cc2)N2CCN(C/C=C/c3ccccc3)CC2)cc1 here?
A: inactive

Q: Which Potency does the source give for CCO[Si](CCC1CCC2OC2C1)(OCC)OCC (stereo not given) here?
A: inactive

Q: For C=C[Si]1(C)O[Si](C)(C=C)O[Si](C)(C=C)O[Si](C)(C=C)O1 (stereo not given), which Potency is on record?
A: inactive

Q: Which Potency does the source give for CCO/C=C1\N=C(c2ccccc2)OC1=O here?
A: inactive

Q: With NS(=O)(=O)c1cc2c(cc1Cl)NC(CSCc1ccccc1)=NS2(=O)=O as the molecule, how does the Potency read?
A: inactive

Q: For C/C=C/C=C/C=O, which Potency is on record?
A: inactive

Q: With CCC(Cl)C(Cl)C(Cl)CC(Cl)C(Cl)C(C)Cl (stereo not given) as the molecule, how does the Potency read?
A: inactive

Q: With Cc1ncc([C@@H](CCCCCCc2ccc3c(n2)NCCC3)CC(=O)O)cn1 as the molecule, how does the Potency read?
A: inactive

Q: For C[C@@]12CCC[C@H]1[C@@H]1CC[C@H]3C[C@@H](O)CC[C@]3(C)[C@H]1CC2, which Potency is on record?
A: inactive

Q: Which Potency does the source give for CN1CCC(N(Cc2cccs2)c2ccccc2)CC1 here?
A: inactive

Q: For Oc1c(I)cc(Cl)c2cccnc12, which Potency is on record?
A: inactive

Q: With CCCC(C)CC (stereo not given) as the molecule, how does the Potency read?
A: inactive

Q: Which Potency does the source give for CCCCCCOC(=O)c1ccc(O)cc1 here?
A: inactive
